In all, about 190,000 compounds went through this assay and about 810 (0.43%) were called active. The sample holds actives, similar compounds and a random draw of the others, so the mix is not that of the screen. No stated cut-off is given here; in the data, active means inhibition above about 50%; inactive means the rest.

The record followed here is PubChem BioAssay AID1209 (Sanford-Burnham Center for Chemical Genomics, 2008).

The test deals with Mannose-6-phosphate isomerase (Homo sapiens) (UniProt P34949). Briefly: MPI enzyme activity inhibition – biochemical, fluorescence intensity, coupled assay, primary screen (AID 1209).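 Further: plate controls were DMSO vehicle for no effect and wells lacking substrate for full effect.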 As to conditions: purified PMI enzyme, at 20 µM, stronger effect = higher value.
Mannose-6-phosphate isomerase (Homo sapiens), sequence (P34949 whole entry, looked up): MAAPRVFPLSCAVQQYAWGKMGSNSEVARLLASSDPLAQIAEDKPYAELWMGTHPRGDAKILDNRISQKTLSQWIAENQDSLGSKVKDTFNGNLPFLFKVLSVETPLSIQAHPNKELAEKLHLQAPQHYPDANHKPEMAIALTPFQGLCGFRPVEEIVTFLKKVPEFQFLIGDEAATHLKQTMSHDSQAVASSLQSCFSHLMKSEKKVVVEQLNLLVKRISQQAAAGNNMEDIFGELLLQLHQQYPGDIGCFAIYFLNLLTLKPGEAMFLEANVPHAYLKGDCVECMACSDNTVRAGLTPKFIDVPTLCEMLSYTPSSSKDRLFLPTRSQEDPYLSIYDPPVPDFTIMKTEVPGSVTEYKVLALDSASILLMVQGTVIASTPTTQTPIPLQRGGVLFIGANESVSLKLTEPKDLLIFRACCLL
Take `CCOC(=O)c1sc(=S)n2c1[nH]c(=O)c1ccc(C(=O)OC)cc12`: the inhibition – broadly, the drop in the measured response relative to a control, in per cent – was 68.6% (active).

In the case of `CCN(CC)c1ccc(NC(=S)Nc2ccc(F)cc2)cc1`, the inhibition was 53.4% (active).

In the case of `O=C(Nc1nc2c(s1)CCCC2)c1nn(Cc2ccccc2)c(=O)c2ccccc12`, the inhibition was 0.4% (inactive).

`CCCC(=O)n1nc(-c2cccnc2)nc1NCc1ccc(OC)cc1`: the inhibition was 86.5% (active).

Turning to `CC(Nc1ccc2c(c1)OCCO2)C(=O)N1CCc2ccccc21` (centres undefined), the inhibition was 6.4% (inactive).

For `CCC(C)(C(=O)NC1CCCCC1)N(Cc1ccco1)C(=O)CC1NC(=O)NC1=O` (centres undefined), the inhibition was 8.4% (inactive).

With `O=C1CCCN1c1nccs1`, the inhibition is -4.2% (inactive).

Regarding `CN1CCN(c2ccc(NC(=O)c3ccc(-c4ccc(Br)cc4)o3)cc2)CC1`, the inhibition was -0.8% (inactive).

Regarding `CCOC(=O)c1cc2sccc2n1CC(=O)Nc1ccc(OC)cc1OC`, the inhibition was 16% (inactive).

On to `Cc1cccc(-n2c(=O)c3c4c(sc3n3c(=S)[nH]nc23)CCC4)c1`, for which the inhibition was -0.7% (inactive).

Regarding `CCOc1cc(CNc2ccc3[nH]c(=O)[nH]c3c2)ccc1OCC(=O)NC(C)(C)C`, the inhibition was 75% (active).

`CCOC(=O)N1CCN(c2cc(NCCO)c([N+](=O)[O-])c3nonc23)CC1`: the inhibition was 56.2% (active).

`Cc1ccc(C(=O)CC2(O)C(=O)N(C)c3ccccc32)s1` (centres undefined): the inhibition was 8.1% (inactive).

As to `CN1CCc2nc(SCC(=O)Nc3ccc(OC(F)(F)F)cc3)c(C#N)c(-c3cccs3)c2C1`, the inhibition is 15.7% (inactive).

Turning to `COc1ccc(N/C=C2\CCOC2=O)cc1`, the inhibition is -13% (inactive).

For `CC(C)C(C(=O)OCC(=O)c1cccc([N+](=O)[O-])c1)N1C(=O)[C@@H]2[C@H]3CC[C@H](C3)[C@@H]2C1=O` (some centres undefined), the inhibition is 21.3% (inactive).

`CCOP(=O)(OCC)C(Nc1ccc(C)cc1)c1ccco1` (centres undefined): the inhibition was -14.5% (inactive).

With `CC(C)CN(CC(C)C)S(=O)(=O)N1CCC(C(=O)NCc2cccnc2)CC1`, the inhibition was 55.2% (active).

Regarding `O=C(NNc1ccccn1)C(c1ccccc1)c1ccccc1`, the inhibition was 50.2% (active).

For the molecule `O=C(NCCc1ccccc1)c1ccccc1NC(=O)C1CC=CCC1C(=O)O` (centres undefined), the inhibition was 5.2% (inactive).

On to `CCOc1cc(C(=O)Nc2cccc(C(C)=O)c2)ccc1OCC(=O)N1CCCCC1`, for which the inhibition is 8.7% (inactive).

With `COc1cc(NC(=O)CN2C(=O)CN(C)C2=O)c(C)cc1[N+](=O)[O-]`, the inhibition was -9.8% (inactive).

With `Cc1cccc(CSc2nc(N)c(C#N)c(-c3cccs3)c2C#N)c1`, the inhibition was 6.6% (inactive).

As for `Cc1cc(=O)n2ccsc2n1`, the inhibition was 7.1% (inactive).

`C=CCn1c(SCC(=O)Nc2nc(C)cs2)nnc1C(NC(=O)c1ccccc1)C(C)C` (centres undefined): the inhibition is 5.4% (inactive).

With `COc1ccc(-n2c(CN3CCC(C)CC3)nc3ccc([N+](=O)[O-])cc3c2=O)c(OC)c1`, the inhibition was 2.1% (inactive).

Consider `Cc1nnc(Sc2cc(NCCO)c([N+](=O)[O-])c3nonc23)s1`, for which the inhibition is -0.7% (inactive).

Regarding `CCOC(=O)C1CCCN(C(=O)Cn2nc(Cc3cccnc3)c3ccccc3c2=O)C1` (centres undefined), the inhibition is 5.7% (inactive).

For the molecule `O=C(c1cc(-c2ccco2)on1)N1CCN(c2ccccc2)CC1`, the inhibition is 53.5% (active).

On to `COc1ccc(C(=O)Oc2ccc(C(=S)N3CCOCC3)cc2)cc1`, for which the inhibition is 51% (active).

As for `Cc1cc(=O)c2cc(Br)ccc2[nH]1`, the inhibition is 0.3% (inactive).

As for `CN=c1scc(-c2ccccc2F)n1/N=C(\C)c1cccnc1`, the inhibition was -9.3% (inactive).

On to `O=C(Nc1cc(S(=O)(=O)N2CCOCC2)ccc1N1CCCCC1)c1cc(-c2ccccn2)nc2ccccc12`, for which the inhibition was 52.8% (active).

In the case of `Cc1ccc(C)c(NC(=O)CSc2nnc(C)c(=O)n2N)c1`, the inhibition is -3% (inactive).

On to `CC(C)(C)C1CCc2c(C(=O)NNC(=O)CCCC(=O)O)csc2C1` (centres undefined), for which the inhibition is -6.1% (inactive).

For the molecule `CCOC(=O)c1cnc2ccc(C)cc2c1NCCO`, the inhibition is -0.9% (inactive).

With `COc1ccc(C(=O)NCC(=O)OCC(=O)N2CC(C)CC(C)C2)cc1` (centres undefined), the inhibition is 8.6% (inactive).

As for `FC(F)(F)c1cnc(/C=C/Nc2ccccc2Cl)c(Cl)c1`, the inhibition was 12.3% (inactive).

For the molecule `O=C(O)CNC(=O)CC1S/C(=N/N=C2/NC(=O)CS2)NC1=O` (centres undefined), the inhibition was 25.1% (inactive).

With `Cc1ccc(NC(=S)C2=C(O)c3sccc3N(C)S2(=O)=O)cc1`, the inhibition is 56.1% (active).

`Nc1ccc(N(CCO)CCO)cc1`: the inhibition was 4.7% (inactive).

For the molecule `CCN(CC)Cc1c(O)ccc2c(=O)c(-c3ccc4c(c3)OCCO4)coc12`, the inhibition was 5.6% (inactive).

With `COc1ccc(Cl)cc1N/C(N)=N/c1nc(CSc2ccc(C)cc2)cc(=O)[nH]1`, the inhibition was 3.7% (inactive).

For the molecule `CCOC(=O)N1CCC(NC(=O)CCC(=O)N2CC(C)Oc3ccc(Cl)cc32)CC1` (centres undefined), the inhibition was 19.2% (inactive).

Consider `CCOC(=O)c1c(C)oc2c1cc(O)c1ccccc12`, for which the inhibition was 13.4% (inactive).

`Oc1ccccc1/C=C/c1noc(-c2ccccc2O)n1`: the inhibition was -7% (inactive).

In the case of `Cc1sc(NC(=O)Nc2ccccc2)c(C(N)=O)c1C`, the inhibition is 53.1% (active).

Turning to `Cc1ccc(C(CC(=O)c2ccco2)SCCO)cc1` (centres undefined), the inhibition was 88.3% (active).

As for `COC(=O)c1cc(O)c(O)c(O)c1`, the inhibition was 34% (inactive).

Regarding `CC(=O)Nc1nc(SCCCc2ccccc2)n[nH]1`, the inhibition is -3.1% (inactive).

On to `O=C1C(=O)c2c(C(=O)c3ccccc3)coc2-c2ccccc21`, for which the inhibition was 73.4% (active).

For `CC1(C)CC(N2CCCC2)=CC(=[N+]2CCCCC2)C1`, the inhibition was 12.6% (inactive).

For `CCCCCCCNC(=O)COc1ccc2c(c1)C(=O)CC(C)(C)O2`, the inhibition is 2.9% (inactive).

As for `COC(=O)c1ccc(Sc2ccc(F)cc2)c(N)c1`, the inhibition is 11.4% (inactive).

Turning to `Fc1ccc(COc2ccc(/C=N/n3cnnc3)cc2)cc1`, the inhibition is -3.3% (inactive).

For the molecule `Clc1cccc(Cl)c1CNc1ccc(N2CCCC2)cc1`, the inhibition was 87.2% (active).

As for `O=c1cc(-c2ccccc2)[nH]c2ccccc12`, the inhibition was -3.1% (inactive).

For the molecule `COc1ccc(C(=O)NC(C)c2ccccc2)cc1Br` (centres undefined), the inhibition is 3.2% (inactive).

Consider `O=C(CSc1nc2cc([N+](=O)[O-])ccc2n1-c1ccccc1)NCc1ccc2c(c1)OCO2`, for which the inhibition is 23.9% (inactive).

As for `N#CCCN1CCN(C(=S)c2ccc(-c3ccc(Cl)cc3)o2)CC1`, the inhibition is 25.7% (inactive).

As to `CCOC(=O)c1sc(NC(=O)CSc2n[nH]c(-c3ccccc3)n2)c(C#N)c1C`, the inhibition was 51.7% (active).

`Cc1ccc(NC2=C/C(=N\S(=O)(=O)c3cccs3)c3ccccc3C2=O)c(C)c1`: the inhibition is 0.2% (inactive).

Turning to `C/C(=N\NC(=O)C(c1ccccc1)c1ccccc1)c1ccccn1`, the inhibition was -5% (inactive).

On to `COc1ccc(OC)c(NC(=O)C2C(C(=O)O)C3(Cl)C(Cl)=C(Cl)C2(Cl)C3(Cl)Cl)c1` (centres undefined), for which the inhibition was 18.2% (inactive).

As to `O=C(NCc1ccc(F)cc1)C(c1cccs1)N(C(=O)c1csnn1)C1CC1` (centres undefined), the inhibition was 0.7% (inactive).

As to `CCCN(C(=O)c1cn(CC)c2nc(C)ccc2c1=O)c1c(N)n(Cc2ccccc2)c(=O)[nH]c1=O`, the inhibition was 11.3% (inactive).

Take `Cc1c(C)n(C(=O)CN2CCC(C(N)=O)CC2)c2ccccc12`: the inhibition is 7.2% (inactive).

For the molecule `Cc1cccc2sc(N(CCCN(C)C)C(=O)c3cc4ccccc4oc3=O)nc12`, the inhibition was 11.8% (inactive).

In the case of `CCOC(=O)c1cnc2ccccc2c1NCCO`, the inhibition was -1.9% (inactive).

For `O=C(CSc1ccccc1)Nc1nnc(COc2ccc(Cl)cc2)s1`, the inhibition was 71.7% (active).

On to `CCOC(=O)c1sc(=S)n(-c2ccc(C)cc2)c1N`, for which the inhibition was 30.1% (inactive).

In the case of `COc1ccc(OC)c(-n2c(=S)[nH]c3c(sc(=S)n3-c3ccccc3)c2=O)c1`, the inhibition is 9.9% (inactive).

With `CCOc1ccc(OCC)c(NC(=O)CN2CCN(CC)CC2)c1`, the inhibition is 57.9% (active).

As for `CSc1cccc(NC(=O)/C=C/c2ccccc2)c1`, the inhibition is 10.8% (inactive).

On to `O=C(CCc1ccccc1)Nc1ccc(N2CCOCC2)c(Cl)c1`, for which the inhibition is 11.3% (inactive).

Regarding `CCOC(=O)c1c(NC(=O)CSc2nnnn2-c2ccc(OC)cc2)sc(C)c1C`, the inhibition is 60% (active).

In the case of `O=c1/c(=C\c2cccnc2)sc2nc3ccccc3n12`, the inhibition was 7% (inactive).

As to `COc1ccc(N2CCC(CNC(=O)Nc3ccccc3)C2)cc1` (centres undefined), the inhibition is 74.5% (active).

With `O=c1[nH]c2ccccc2n2cnnc12`, the inhibition was -5.1% (inactive).

As to `O=C(COc1ccccc1C(=O)N/N=C\c1ccc(O)c(O)c1)N/N=C/c1ccc(O)c(O)c1`, the inhibition was 60.6% (active).

Turning to `CC(CSc1nnnn1-c1ccccc1)Cn1c(N2CCCC2)nc2c1c(=O)[nH]c(=O)n2C` (centres undefined), the inhibition was 1.7% (inactive).

Consider `CC(C)(C)c1ccccc1OCCCCCn1ccnc1`, for which the inhibition was 14% (inactive).

As to `O=C(Cn1cc(/C=N/NC(=O)c2ccccc2Br)c2ccccc21)Nc1ccc(F)cc1`, the inhibition was 5.7% (inactive).

As for `CC(C)(Cc1ccc(O)cc1)NC(=O)CC(=O)N=Nc1c(O)[nH]c2ccc(Br)cc12`, the inhibition was 1.3% (inactive).

`CC(NC(=O)COC(=O)c1ccco1)c1ccccc1` (centres undefined): the inhibition was 6.4% (inactive).

As for `COc1ccc2ccccc2c1C1CC(=O)N2CN(C)CSC2=C1C#N` (centres undefined), the inhibition is 54.3% (active).

In the case of `COc1ccc(C)cc1NC(=O)c1nnn(CCc2ccccc2)c1N`, the inhibition is 8.1% (inactive).

As for `O=C(O)c1cc(S(=O)(=O)N2CCOCC2)ccc1N1CCOCC1`, the inhibition was -1% (inactive).

As for `COc1cccc(CNC(=O)CCC2CCCN(C3CCOCC3)C2)c1` (centres undefined), the inhibition was 5.9% (inactive).

As for `CCC(C(=O)NC1CCCCC1)N(Cc1cccs1)C(=O)c1snc(C(N)=O)c1N` (centres undefined), the inhibition is 3.9% (inactive).

Turning to `CC(C)(C)NC(=O)NC(=O)COC(=O)Cc1coc2ccc3ccccc3c12`, the inhibition was 25.3% (inactive).

Consider `CN1CCc2nc(SCC(=O)Nc3cccc(F)c3)c(C#N)c(-c3cccs3)c2C1`, for which the inhibition was 35% (inactive).

In the case of `COc1cc(/C=C/C(=O)OCC(=O)Nc2cc(C(F)(F)F)ccc2N2CCOCC2)ccc1O`, the inhibition was 13% (inactive).

As for `COc1cc2c(C#N)c(N3CCOCC3)nc(N)c2c(N)n1`, the inhibition is 28.9% (inactive).

With `COC(=O)c1sc(=S)n(-c2cccc(Cl)c2)c1N`, the inhibition was 75.9% (active).

`COc1cc(C)nc(N2CCC(C(N)=O)CC2)n1`: the inhibition is -2.7% (inactive).

On to `Cc1nnc(N/N=C/c2ccc(-c3ccc(Br)cc3)o2)n1N`, for which the inhibition is -11.5% (inactive).

On to `CSc1ccc(-c2nc(O)c3cnccn23)cc1`, for which the inhibition was -16.4% (inactive).

Consider `CCOC(=O)N1CCN(Cc2ccccn2)CC1`, for which the inhibition was 3.7% (inactive).

Regarding `CCn1c(NCc2ccccn2)nc2c1c(=O)n(C)c(=O)n2C`, the inhibition was -0.4% (inactive).

Consider `CN(C)c1ccc(C(=S)NCc2ccco2)cc1`, for which the inhibition is 50.7% (active).

Regarding `COCCNC(=O)C(c1cccs1)N(C(=O)Cn1nnc2ccccc21)c1cccc(C)c1` (centres undefined), the inhibition was 5.9% (inactive).

Consider `Cc1cc(C)c(S(=O)(=O)Nc2ccc3[nH]c(=O)[nH]c3c2)c(C)c1`, for which the inhibition is 4.4% (inactive).

For `CCc1cccc2c(C(=O)Cn3nnc(-c4ccc(OC)c(OC)c4)n3)c[nH]c12`, the inhibition was 13.9% (inactive).

Consider `CC(C)(C)NC(=O)NC(=O)Cn1ccsc1=N`, for which the inhibition was 5.2% (inactive).

As to `CC(C)c1nc(SCC(=O)c2ccccc2)c2c(=O)n(C)c(=O)n(C)c2n1`, the inhibition is 5.8% (inactive).

For `Cc1ccc(NC(=O)c2ccc(Br)o2)cc1S(=O)(=O)N(C)C`, the inhibition is -19% (inactive).

Regarding `COc1ccc(C(=O)c2cnc(/N=C/N(C)C)s2)cc1`, the inhibition is 14.2% (inactive).

As to `Cc1ccc(NS(=O)(=O)c2cc(C(=O)Nc3cccc(N(C)S(C)(=O)=O)c3)ccc2C)c(C)c1`, the inhibition was 5.7% (inactive).
